RE007 growth inh = less growth of the S. pombe RE007 Vpr strain; S. pombe RE007 Vpr strain, BacTiter-Glo ATP luminescence, 24 h; Potency, µM (top dose mostly 92.2 µM), for the others: at the highest dose activity change, negative = less growth, actives largely listed as inhibitors; hit rate 0.21% among 360,000; AID 651644; active = well fitted falling curve with a large enough effect; inconclusive = small, poorly fitted or top-dose-only effect; inactive = no such curve, though single readings can be large or run the other way; note: nearly all actives have a fitted effect of over 50% in size
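Fission yeast RE007 carrying one integrated HIV-1 vpr copy, seeded at OD 0.01 in PMG+AL medium with 23 nL pinned compound. Grown 24 h at 30 degrees; viability read by BacTiter-Glo luminescence after 5 min.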
FMDV antiviral = foot and mouth disease virus antiviral activity. hit rate 1.2% among 410,000. FMDV antiviral cell-based qHTS. Potency, µM (top dose mostly 57.9 µM), for inactives: top-dose activity change, negative = inhibition, hits mostly inhibitors; calls by dose curve; tested in HEK293T cells; note: read-out not given here; nearly all actives have a fitted effect of over 45% in size
HCV inh = blocks hepatitis C virus; Huh7.5.1 HCVcc-Cre infection, luciferase reporter, 44 h; Potency, µM (highest dose often 41.8 µM), for inactives: top-dose activity change, negative = inhibition, hits mostly inhibitors; hit rate 3.4% among 340,000
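1,000 cells/well; 4 h culture; + compound; + HCVcc-Cre (~0.5 moi); 44 h; luciferase substrate, RT 15 min; read 15 sec.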
Sm TGR block = inhibitors of Schistosoma mansoni thioredoxin glutathione reductase; Q962Y6; purified TGR, DTNB reduction, TNB absorbance 405 nm; Potency, µM (highest dose often 114 µM), without a hit: top-dose activity change, negative = inhibition, usual class: inhibitors; hit rate 3% among 360,000; note: nearly all actives have a fitted effect of over 60% in size
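First, TGR (20 nM dispensed) and NADPH were mixed with compound. Second, a 15 min room-temperature incubation followed. Third, further NADPH and then DTNB were added to start the reaction. Finally, TNB absorbance was monitored kinetically.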
Lassa entry inh = Lassa virus entry inhibition | Lassa virus pseudotype entry inhibition, cell reporter | Potency, µM (titrated, usually from 37.9 µM), for the others: top-dose activity change, negative = inhibition, usual class: inhibitors | hit rate 1.2% among 300,000 | AID 540256; calls by dose curve; tested in HEK293 cells; note: nearly all actives have a fitted effect of over 50% in size
MARV entry inh = Marburg virus entry inhibition. Marburg virus pseudotyped entry inhibition, cell reporter. Potency, µM (titrated, usually from 37.8 µM), for the others: at the highest dose activity change, negative = inhibition, hits mostly inhibitors. hit rate 1.8% among 300,000. AID 540276; calls by dose curve; tested in HEK293 cells
* hit, by the source's call; ? = inconclusive; / = no result given; [ ] = remark or other dose. This is a sample that favours compounds with a hit; in the whole collection about 7.2% have one here. Unless noted, calls come from the whole dose curve; as a rule, active = well fitted curve in the direction sought with a large enough effect; inconclusive = small, poorly fitted or top-dose-only effect, or another doubt; inactive = no such curve, though single readings can be large; an effect the other way counts as inactive or inconclusive. % is set by controls: 0 for no effect and ±100 for the full control effect; potency is the fitted concentration of half-maximal effect.

SMILES	RE007 growth inh	FMDV antiviral	HCV inh	Sm TGR block	Lassa entry inh	MARV entry inh
COc1ccc(Oc2ccc(/C=C/C(=O)c3ccc(O)cc3)cc2[N+](=O)[O-])cc1	/	?	?	-7%	13µM*	?
O=C1CSC2(C(=O)N(Cc3cccc(C(F)(F)F)c3)c3ccccc32)N1c1ccc(F)c(F)c1 (configuration not stated)	/	-17%	/	6%	-16%[46.1 µM]	/
COCCn1c(SCC(=O)c2ccc3c(c2)OCCO3)nnc1-c1ccoc1C	19%	-13%	-5%	28µM*	6%	-2%
CCCC[C@]12Cc3cc(OC)c(OC)cc3[C@H](O1)c1c(cc(-c3ccccc3)oc1=O)O2	/	/	/	/	/	-25%[14.2 µM]
CCOc1ccc2[nH]c3c(NCCN(CC)CC)ncnc3c2c1	-12%	-3%	-2%	0%	-26%	?
Cc1ccc(C2Nc3cccc4cccc(c34)N2)s1	/	9%	6%	18µM*	6%	?
CCc1cccc(NC(=O)C2CCN(S(=O)(=O)c3cccs3)CC2)c1	0%	?	?	-18%	-5%	-1%
O=C(O)/C=C/C(=O)Nc1ccc(Oc2ncnc3cc(Cl)ccc23)nc1	32µM*	12%	6%	8.9µM*	6%[46.1 µM]	15%[46.1 µM]
CCC(=O)Nc1ccc2nc(SCCOc3ccc(C)cc3)sc2c1	/	4%	/	0%	-15%[46.1 µM]	-6%[46.1 µM]
FC(F)(F)c1cc(CO[C@H]2CCCN[C@H]2c2ccccc2)cc(C(F)(F)F)c1	/	0%	/	/	/	14µM*
Cn1nnnc1SCCCNCc1ccccc1OCc1ccccc1Cl	/	-29%	/	-4%	-19%[46.1 µM]	?
COc1ccc2c3c(c(=O)oc2c1)[C@H]1O[C@](c2ccsc2)(Cc2cc(C#N)ccc21)O3	/	/	/	/	/	-14%[14.2 µM]
Cc1cc(Cl)ccc1C(=O)C1CCCN(C(=O)c2ccoc2)C1 (configuration not stated)	13%	?	5%	-16%	?	3%[46.1 µM]
CS(=O)(=O)c1nc(-c2ccccc2)cc(C(F)(F)F)n1	-7%	7.9µM*	10µM*	10µM*	?	6.3µM*
CC(C)NC(=O)N1CC[C@@]2(CCCN(C(=O)c3csnn3)C2)C1	/	-12%	/	/	/	/
CCN1CCOC(=O)C1CC(=O)Nc1cccc(OC)c1 (configuration not stated)	/	4%	/	18µM*	8%[46.1 µM]	-3%[46.1 µM]
O=C1ON=C(c2ccccc2)/C1=C/c1ccc(O)c(O)c1	/	?	-7%	5µM*	/	/
CCC(C(=O)Nc1cc(OC)ccc1OC)n1nc(-c2ccccc2)c2c(c1=O)CCCC2 (configuration not stated)	/	-12%	/	2%	?	?
COc1ccccc1NC1=C(Cl)C(=O)N(c2ccccc2)C1=O	/	-13%	19%	-6%	?	-3%
C=CCn1cnnc1SCC(=O)Nc1cccnc1Cl	/	/	16%	-6%	/	/
O=C(Nc1nc2ccccc2n1CCN1CCOCC1)c1ccc(COc2ccccc2Br)o1	-6%	-23%	10µM*	-11%	?	?
CC1(C(=O)Nc2ccc3c(c2)OCCO3)CN(S(C)(=O)=O)CC(=O)N1Cc1cccs1 (configuration not stated)	-4%	0%	/	/	/	/
COc1ccc2oc(=O)c(C(=O)NCCc3c(C)[nH]c4c(Cl)cccc34)cc2c1	/	?	/	1%	6%[46.1 µM]	0%[46.1 µM]
COc1cccc(-n2nnnc2S(C)(=O)=O)c1	-20%	?	?	2.8µM*	8.9µM*	?
S=C(NCc1cccnc1)Nc1cc(Cl)cc(Cl)c1	7%	62%	7%	28µM*	/	/
SMILES	RE007 growth inh	FMDV antiviral	HCV inh	Sm TGR block	Lassa entry inh	MARV entry inh
COc1ccccc1C1CN(Cc2ccc(Sc3nncn3C)o2)Cc2ccccc2O1 (configuration not stated)	/	-3%	/	/	/	/
CN(CCc1ccccn1)C1CC(=O)N(c2ccc(Cl)cc2)C1=O (configuration not stated)	3.2µM*	0%	14%	10µM*	-4%	?
Cc1ccc(N(CC(C)C)S(=O)(=O)c2nnc(NC(=O)c3cccs3)s2)cc1	/	-11%	/	1%	14%[46.1 µM]	/
Cc1ccc2c(c1)N(C(=O)CCC(=O)N1CCN(c3ccccc3)CC1)CCO2	-7%	0%	-11%	0%	/	/
O=C(Oc1ccccc1)N1CCC2(CCCN(c3ncccn3)C2)CC1	/	-26%	/	/	/	/
COc1ccc(/C=C/C2=CCN(Cc3ccc(OC)cc3)CC2)cc1	2%	-7%	-22%	?	-16%[46.1 µM]	4.5µM*
O=C(Nc1cc(S(=O)(=O)N2CCCCC2)ccc1Cl)c1ccccc1NS(=O)(=O)c1ccc(F)cc1	7%	-3%	10µM*	-11%	3.5µM*	?
CCCOc1ccccc1OCC(=O)Nc1ccc(S(=O)(=O)N2CCCCC2)cc1	-7%	-12%	?	2%	?	?
COc1cc2c(cc1OC)[C@@H](Cc1ccc(OCCC#N)cc1)N(C)CC2	34%	-9%	23%	50µM*	-28%	?
O=C(CCc1ccc(O)c(O)c1)N/N=C/c1ccc2c(c1)OCO2	9%	22%	-17%	11µM*	?	9%[46.1 µM]
c1ccc(-c2nnsc2-c2ncc[nH]2)cc1	-10%	-8%	8%	3%	11%	?
O=C(CCNC(=O)c1ccccc1)NC1CCCc2ccccc21 (configuration not stated)	6%	3%	-4%	6%	-5%	?
Cc1cc(C)c2c(c1)NC(C(=O)O)C1CC=CC21 (configuration not stated)	-18%	0%	2%	0.63µM*	-7%[46.1 µM]	9%[46.1 µM]
COc1ccc(-n2c(=O)c(CCc3ccccc3)nc3cnc(N(C)C)nc32)cc1	/	0%	/	/	/	/
CCOC1(OCC)C(c2ccc(Cl)cc2)C(C#N)(C#N)C1(OCC)OCC (configuration not stated)	-5%	?	-25%	-30%	21µM*	?
O=C(Nc1ccc2nc(-c3cccs3)c(-c3cccs3)nc2c1)NC1CC1	-5%	-24%	25µM*	0%	-22%	-22%
O=C(CSCc1ccccc1Cl)N1CCN(c2ccc(F)cc2)CC1	/	-5%	/	-5%	10%[46.1 µM]	/
COc1ccc(-c2c(C#Cc3ccsc3)c3ccccc3n2C)cc1	12%	9%	?	20µM*	/	/
CC1(C)CC(=O)C2=C(C1)N=C1c3ccccc3C(=O)C1C2c1ccc(Cl)cc1 (configuration not stated)	-19%	?	13µM*	-30%	?	?
COc1cc(/C=N/NC(=O)c2c(C)nc3ccc(Cl)cn23)cc(OC)c1OC	-11%	-5%	?	-15%	-9%[46.1 µM]	4.5µM*
CCCCOc1ccc(Nc2cc(Cl)ccc2C(=O)O)cn1	28µM*	-15%	29%	-16%	-13%[46.1 µM]	6%[46.1 µM]
